Data taken from ChEMBL document CHEMBL1157539, “Thousands of chemical starting points for antimalarial lead identification” (Nature, 2010).

System: Plasmodium falciparum
Test: GSK_TCMDC: Inhibition of Plasmodium falciparum Dd2 in whole red blood cells, using parasite LDH activity as an index of growth. Test compounds present at 2uM
Assay type: functional

SMILES | Inhibition [%]
CCN(CCO)Cc1ccc(-c2ccc(NS(=O)(=O)c3cccc4cccnc34)cc2)cc1.O=C(O)C(F)(F)F | 16
O=C1Nc2ccccc2/C1=N/NC(=S)N1CCOCC1 | 75
O=C(/C=C/c1ccc2ccccc2c1)NCCCCCN1CCC(c2c[nH]c3ccccc23)CC1 | 4
Cl.N=C(N)c1cccc(OCCCOc2cccc(NC(=O)Nc3ccc([N+](=O)[O-])cc3)c2)c1 | 22
COc1ccc(NC(=O)c2ccc(-c3nc(-c4cccc(C(F)(F)F)c4)cs3)cc2)cc1N1CCN(C)CC1 | 59
Cc1cc(N[C@@H](Cc2ccccc2)C(=O)NC2CCCC2)nc(NCC2CCCCC2)n1.O=C(O)C(F)(F)F | 96
Cc1ccccc1/N=C1\NC(=S)N(c2cccc(C(F)(F)F)c2)C12CCC(C(C)(C)C)CC2 (stereo not given) | 25
COc1ccc(Cl)cc1N1CCN(CCCNC(=O)c2ccc(-c3nc4cc(Cl)c(C)cc4[nH]3)s2)CC1 | 97
O=C(Nc1cccc(-c2ccc(-c3nc4cc(C(F)(F)F)ccc4[nH]3)cc2)c1)c1ccncc1 | 90
COc1cc2nc(N3CCC(CNC(=O)c4ccc(-c5ccccc5)cc4)CC3)nc(N)c2cc1OC | 92
COc1ccc(-c2ccc(NC(=O)c3cccc(F)c3)cc2)cc1CN1CCCN(C)CC1.O=C(O)C(F)(F)F | 49
CCOC(=O)c1cc2c(CCN3C(=O)c4ccccc4C3=O)cn(C)c2cc1-c1ccncc1 | 90
O=C(Nc1cccc(-c2ccc(-c3nc4cc(C(F)(F)F)ccc4[nH]3)s2)c1)c1ccncc1 | 46
CCc1ccccc1N1CCN(CCCCNC(=O)c2ccc(NC(=O)c3ccc(Cl)cc3)cc2)CC1 | 4
CCOc1cc(CC)ccc1C1CCN(CCCCNC(=O)c2ccc(NC(=O)c3ccc(Cl)cc3)cc2)CC1.Cl | 58
Cc1ccc2[nH]c(-c3cc(-c4cccc(C#N)c4)cnc3N)nc2c1.O=C(O)C(F)(F)F | 99
O=C(Nc1cccc(-c2cccc(-c3nc4cc(C(F)(F)F)ccc4[nH]3)c2)c1)Nc1ccc(F)c(F)c1F | 100
CCOC(=O)NC1=NC(C)(C)N(OCc2cccc3c2ccc2ccccc23)C(NC(=O)OCC)=N1 | 3
CCN(CC)CCN(Cc1ccc(-c2ccc(C(F)(F)F)cc2)cc1)C(=O)Cn1c(CCc2cccc(F)c2F)nc(=O)c2cc(F)c(F)cc21.O=C(O)C(O)C(O)C(=O)O | 56
COc1ccc(Nc2ncc3c(-c4ccc(NC(=O)c5cccc(C(F)(F)F)c5)cc4)c[nH]c3n2)cc1OC | 30

SMILES | Inhibition [%]
CCCCCCCCCc1c(C)[nH]c2ccccc2c1=O | 96
Cc1ccc(C)c(Cn2c(N3CCC(C(=O)NCc4cccs4)CC3)nc3ccccc32)c1 | 73
CCN(CC)CCOc1ccc(N(Cc2ccc(C(C)(C)C)cc2)C(=O)c2ccc(Cc3ccccc3)cc2)cc1OC.Cl | 73
CN(C)Cc1ccc(-c2ccc(NC(=O)c3ccc4c(=O)n(Cc5ccoc5)cnc4c3)cc2)cc1 | 16
Cc1ccc(Nc2nc(N/N=C/c3cc4c(cc3Br)OCO4)nc(Nc3ccc([N+](=O)[O-])cc3)n2)cc1C | 89
Clc1ccc(-c2[nH]c3ccccc3c2CN2CCC(N3CCCCC3)CC2)cc1 | 15
CN1CCC(c2c[nH]c3ccc(NC(=O)Nc4ccc(-c5ccncc5)cc4Cl)cc23)CC1 | 7
O=C(NCCCCCN1CCC(c2c[nH]c3ccccc23)CC1)Nc1cccc(Br)c1 | 0
CCCCCCN1CCC(NCc2cccc3ccccc23)CC1.O=C(O)C(F)(F)F | 12
Cc1nc(O)c2c(ccc3ccc(CNc4ccc(C(=O)N[C@@H](CCC(=O)O)C(=O)O)cc4)cc32)n1 | 95
COc1ccc(NC(=O)C2c3ccccc3C(=O)N(C3CCCC3)C2c2cccs2)c(OC)c1 (stereo not given) | 54
O=C(O)C(F)(F)F.O=[N+]([O-])c1cccc(CNCC2CCN(CC3CCCCC3)CC2)c1 | 14
Cc1cc(N[C@@H](CC(C)C)C(=O)NCCOc2ccccc2)nc(NCCc2ccc(F)cc2)n1.O=C(O)C(F)(F)F | 54
COc1ccc(CN2CCCN(Cc3ccc(C(=O)Nc4ccc(Cl)cc4)cc3)CC2)cc1.O=C(O)C(F)(F)F | 3
COc1cc(Nc2ccnc3cc(-c4nccs4)ccc23)ccc1OCCCc1nc2ccccc2[nH]1.Cl | 68
O=C1SC(=Cc2ccc(O)c(O)c2)C(=O)N1c1ccccc1 | 17
Clc1cc2c(Nc3ccc(Oc4ccccc4)cc3)ccnc2cc1-c1ccc(CNCCN2CCOCC2)o1 | 89
CCOc1cc(C2C(C(=O)OC(C)C)=C(C)NC3=C2C(=O)CC(c2ccc(Cl)cc2)C3)ccc1OC(C)=O (stereo not given) | 20
Cc1nc(NC(=N)N)nc2cc3c(cc12)CCC3.Cl | 58
COc1ccc(NC(=O)/C=C/c2ccc(-c3ccc(-c4noc(C)n4)cc3)cc2)cc1OCCN(C)C.O=C(O)C(=O)O | 31
